Activity calls are given as the source filed them. The calls were made as follows: active = hit-call score of the fitted dose curve at least 0.9, where 1 is the maximum; inactive = score below 0.9.

Our source for the outcome and AC50 values is PubChem BioAssay (EPA / NIEHS).

Read-out in assay [1]: TIMP metallopeptidase inhibitor 1 (TIMP1), TIMP1 (gene 7076)
Description: BSK_hDFCGF_TIMP1: BioMAP Diversity Plus: hDFCGF Assay for TIMP metallopeptidase inhibitor 1 (TIMP1) Biomarker Activity (AID 2283062). The following applies: primary human foreskin fibroblasts; actives raise or lower the signal. A digest of the protocol: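 Fibroblasts from human foreskin are treated with test chemical and harvested at 24 h. TIMP-1 is quantified by ELISA, and gain or loss of signal is scored against DMSO.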

Read-out in assay [2]: Monokine induced gamma interferon (MIG), CXCL9 (gene 4283)
The assay is described as follows: BSK_hDFCGF_MIG: BioMAP Diversity Plus: hDFCGF Assay for Monokine induced gamma interferon (MIG) Biomarker Activity (AID 2283063). The following applies: primary human foreskin fibroblasts; actives raise or lower the signal. A digest of the protocol:
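MIG signal, determined by ELISA, reflects 24 h chemical exposure of human skin primary fibroblasts. DMSO serves as negative control and baseline.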

Read-out in assay [3]: Matrix Metallopeptidase 1 (MMP1), MMP1 (gene 4312)
Description: BSK_hDFCGF_MMP1: BioMAP Diversity Plus: hDFCGF Assay for Matrix Metallopeptidase 1 (MMP1) Biomarker Activity (AID 2283064). The following applies: primary human foreskin fibroblasts; actives raise or lower the signal. Summed up: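 ELISA read-out of MMP1 from human foreskin fibroblasts (primary skin cells), 24 h post-dose. Gain or loss of signal was fitted bidirectionally versus DMSO negative control; cytotoxicity was checked by SRB in parallel cultures.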

Read-out in assay [4]: Vascular cell adhesion molecule 1 (VCAM1), VCAM1 (gene 7412)
Description: BSK_hDFCGF_VCAM1: BioMAP Diversity Plus: hDFCGF Assay for Vascular cell adhesion molecule 1 (VCAM1) Biomarker Activity (AID 2283065).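 As to AC50: VCAM-1 protein level quantified by ELISA after 24 h chemical exposure.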 The following applies: primary human foreskin fibroblasts; actives raise or lower the signal. Summed up: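 Cells are dosed, cultured for 24 h, then VCAM-1 is quantified by ELISA; signal increases and decreases are both fitted relative to DMSO.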

Read-out in assay [5]: Intercellular Adhesion Molecule 1 (ICAM1), ICAM1 (gene 3383)
Description: BSK_KF3CT_ICAM1: BioMAP Diversity Plus: KF3CT Assay for Intercellular Adhesion Molecule 1 (ICAM1) Biomarker Activity (AID 2283067). The settings on record: primary human keratinocytes with fibroblasts; actives raise or lower the signal. Summed up: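 Dose the keratinocyte/fibroblast co-culture, wait 24 h, measure ICAM-1 by ELISA, then fit increases or decreases against DMSO. Cytotoxicity is checked in parallel cultures by SRB total-protein staining.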

Read-out in assay [6]: Interferon-gamma inducible Protein 10 (IP10), CXCL10 (gene 3627)
Description: BSK_KF3CT_IP10: BioMAP Diversity Plus: KF3CT Assay for Interferon-gamma inducible Protein 10 (IP10) Biomarker Activity (AID 2283068). The following applies: primary human keratinocytes with fibroblasts; actives raise or lower the signal. Summed up:
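ELISA read-out of IP-10 after 24 h chemical dosing of human skin primary co-culture (keratinocytes, foreskin fibroblasts). Gain or loss of signal relative to DMSO, bidirectional curve fit.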

Assay [7] is described as follows: BSK_KF3CT_SRB: Viability Assessment in the BioMAP Diversity Plus: KF3CT Assay (AID 2283069). The following applies: primary human keratinocytes with fibroblasts. Summed up: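 SRB read-out at 560 nm (0.1% stain, TCA-fixed cells) gauges overt cytotoxicity in a human skin keratinocyte–fibroblast co-culture 24 h post-dosing. Signal change was fitted bidirectionally relative to DMSO control.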

Read-out in assay [8]: Interleukin-1 alpha (IL1a), IL1A (gene 3552)
The assay is described as follows: BSK_KF3CT_IL1a: BioMAP Diversity Plus: KF3CT Assay for Interleukin-1 alpha (IL1a) Biomarker Activity (AID 2283070). The settings on record: primary human keratinocytes with fibroblasts; actives raise or lower the signal. Summed up:
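Primary skin co-culture (keratinocytes, foreskin fibroblasts), 24 h exposure; ELISA for IL-1a; bidirectional curve fit vs DMSO.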

Read-out in assay [9]: TIMP metallopeptidase inhibitor 2 (TIMP2), TIMP2 (gene 7077)
Description: BSK_KF3CT_TIMP2: BioMAP Diversity Plus: KF3CT Assay for TIMP metallopeptidase inhibitor 2 (TIMP2) Biomarker Activity (AID 2283071). The settings on record: primary human keratinocytes with fibroblasts; actives raise or lower the signal. A digest of the protocol: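 Measurements come from ELISA detection of TIMP-2 at 24 hours in a dosed human keratinocyte and foreskin fibroblast co-culture. DMSO serves as negative control and baseline.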

Read-out in assay [10]: Transforming growth factor beta 1 (TGFb1), TGFB1 (gene 7040)
Description: BSK_KF3CT_TGFb1: BioMAP Diversity Plus: KF3CT Assay for Transforming growth factor beta 1 (TGFb1) Biomarker Activity (AID 2283072). The following applies: primary human keratinocytes with fibroblasts; actives raise or lower the signal. A digest of the protocol: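 TGF-b1 ELISA on a 24 h dosed co-culture of human keratinocytes and foreskin fibroblasts; cytotoxicity tracked in parallel cultures by SRB staining.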

Read-out in assay [11]: C-C motif chemokine 2 (Homo sapiens) (UniProt P13500)
The assay is described as follows: BSK_KF3CT_MCP1: BioMAP Diversity Plus: KF3CT Assay for Monocyte Chemoattractant Protein 1 (MCP1/CCL2) Biomarker Activity (AID 2283073). The settings on record: primary human keratinocytes with fibroblasts; actives raise or lower the signal. Summed up: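 Keratinocytes and foreskin fibroblasts were co-cultured, dosed with chemical, and sampled 24 h later. MCP-1 was quantified by ELISA, and the endpoint was analyzed with bidirectional fitting using DMSO as negative control.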

Read-out in assay [12]: Matrix Metallopeptidase 9 (MMP9), MMP9 (gene 4318)
The assay is described as follows: BSK_KF3CT_MMP9: BioMAP Diversity Plus: KF3CT Assay for Matrix Metallopeptidase 9 (MMP9) Biomarker Activity (AID 2283074). The following applies: primary human keratinocytes with fibroblasts; actives raise or lower the signal. Summed up: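 ELISA read-out of MMP-9 at 24 h post-dosing in a co-culture of human skin keratinocytes and foreskin fibroblasts. Gain or loss of signal was fitted in both directions against DMSO.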

Read-out in assay [13]: urokinase plasminogen activator (uPA), PLAU (gene 5328)
The assay is described as follows: BSK_KF3CT_uPA: BioMAP Diversity Plus: KF3CT Assay for urokinase plasminogen activator (uPA) Biomarker Activity (AID 2283075). The settings on record: primary human keratinocytes with fibroblasts; actives raise or lower the signal. A digest of the protocol: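 Skin co-culture (keratinocytes + foreskin fibroblasts), human primary; 24 h post-dose; uPA by ELISA; gain/loss fit vs DMSO baseline.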

Read-out in another assay: CD40, CD40 (gene 958)
Description: BSK_LPS_CD40: BioMAP Diversity Plus: LPS Assay for CD40 Biomarker Activity (AID 2283076). The settings on record: primary human HUVEC with PBMC; actives raise or lower the signal. A digest of the protocol: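 CD40 signal, measured by ELISA, is fitted in both directions relative to DMSO vehicle. The system is an LPS-driven human vascular primary co-culture of endothelial cells and PBMC, sampled 24 h after compound addition.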

Read-out in assay [14]: E-selectin (Homo sapiens) (UniProt P16581)
The assay is described as follows: BSK_LPS_Eselectin: BioMAP Diversity Plus: LPS Assay for Eselectin Biomarker Activity (AID 2283077). The settings on record: primary human HUVEC with PBMC; actives raise or lower the signal. A digest of the protocol:
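Signal of E-selectin, detected by ELISA, served as the endpoint; cells were umbilical vein endothelium with PBMC, read 24 h after treatment. DMSO defined baseline, and both increases and decreases were fitted.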

Read-out in assay [15]: Interleukin-8 (IL8), CXCL8 (gene 3576)
Description: BSK_LPS_IL8: BioMAP Diversity Plus: LPS Assay for Interleukin-8 (IL8) Biomarker Activity (AID 2283078). The following applies: primary human HUVEC with PBMC; actives raise or lower the signal. Summed up: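 Endothelial cells and PBMC from human donors are co-cultured, treated with chemicals and LPS, then assayed for IL-8 by ELISA after 24 h. Parallel SRB staining (0.1% SRB after 10% TCA fixation, 560 nm) flags cytotoxicity.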

A short description of assay [16]: BSK_LPS_SRB: Viability Assessment in the BioMAP Diversity Plus: LPS Assay (AID 2283079).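 Also: total protein by sulforhodamine B absorbance as a cytotoxicity measure; measured one day after compound addition.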 The settings on record: primary human HUVEC with PBMC. Summed up:
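Overt cytotoxicity was gauged by sulforhodamine B total-protein staining in a primary human vascular endothelial and mononuclear cell co-culture 24 h post-dosing. Activity was fitted in both directions relative to DMSO.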

Read-out in assay [17]: Interleukin-1 alpha (IL1a), IL1A (gene 3552)
Description: BSK_LPS_IL1a: BioMAP Diversity Plus: LPS Assay for Interleukin-1 alpha (IL1a) Biomarker Activity (AID 2283080). The settings on record: primary human HUVEC with PBMC; actives raise or lower the signal. A digest of the protocol: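 Measured: IL-1 alpha via ELISA at 24 h in LPS-activated human umbilical vein endothelium–PBMC co-culture. Baseline: DMSO, bidirectional fitting.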

Read-out in assay [18]: Monocyte Chemoattractant Protein-1 (MCP1), CCL2 (gene 6347)
The assay is described as follows: BSK_LPS_MCP1: BioMAP Diversity Plus: LPS Assay for Monocyte Chemoattractant Protein-1 (MCP1) Biomarker Activity (AID 2283081). The following applies: primary human HUVEC with PBMC; actives raise or lower the signal. Summed up: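 LPS-stimulated HUVEC/PBMC co-culture; chemical, 24 h; MCP-1 by ELISA; bidirectional fit vs DMSO; cytotoxicity via SRB (0.1% stain, 10% TCA fix, 560 nm) in parallel wells.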

Sequence of E-selectin (Homo sapiens) (P16581 whole entry, looked up): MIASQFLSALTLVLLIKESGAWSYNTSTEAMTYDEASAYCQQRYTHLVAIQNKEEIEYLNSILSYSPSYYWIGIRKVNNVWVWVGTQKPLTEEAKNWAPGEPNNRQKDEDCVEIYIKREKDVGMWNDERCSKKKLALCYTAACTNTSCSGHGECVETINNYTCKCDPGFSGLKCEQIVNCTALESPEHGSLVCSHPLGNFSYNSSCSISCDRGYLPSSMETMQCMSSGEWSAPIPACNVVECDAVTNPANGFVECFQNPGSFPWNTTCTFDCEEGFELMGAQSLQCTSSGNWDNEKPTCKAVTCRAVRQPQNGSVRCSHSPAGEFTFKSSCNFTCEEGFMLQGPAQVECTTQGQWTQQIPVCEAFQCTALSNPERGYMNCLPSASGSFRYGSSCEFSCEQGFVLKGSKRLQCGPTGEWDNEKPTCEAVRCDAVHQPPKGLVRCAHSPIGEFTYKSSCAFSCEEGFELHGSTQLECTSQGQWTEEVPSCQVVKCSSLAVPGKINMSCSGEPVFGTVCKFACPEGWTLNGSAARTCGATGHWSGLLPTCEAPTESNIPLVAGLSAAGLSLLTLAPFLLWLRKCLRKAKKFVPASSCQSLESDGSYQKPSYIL

Take `Oc1ccccc1Cl`: the result in assay [1], in [2], in [3], in assay [4], in assay [5] and in [6] was inactive. Further, the outcome in assay [7], in assay [8], in assay [9], in [10], in assay [11] and in [12] was inactive. The outcome in assay [13] is “inactive”; with CD40, CD40 (gene 958), “inactive”; in assay [14], “inactive”; in [15], “inactive”; in assay [16] it was “inactive”; in assay [17], “inactive”. Moreover, the outcome in [18] was inactive.

As for `CC(C)(C)C(O)(CCc1ccc(Cl)cc1)Cn1cncn1` (stereo unspecified), the outcome in [1], in [2], in assay [3], in [4], in assay [5] and in assay [6] was inactive. Besides, the outcome in assay [7], in assay [8], in assay [9], in assay [10], in [11] and in assay [12] was inactive. Besides, the outcome in assay [13] was “inactive”; in the assay with CD40, CD40 (gene 958), “inactive”; in assay [14], “inactive”; in assay [15] it was “inactive”; in assay [16], “inactive”; in assay [17] it was “inactive”. In addition, in assay [18], the result was inactive.

Take `CC(C)COC(=O)c1ccccc1C(=O)OCC(C)C`: the result in assay [1], in assay [2], in assay [3], in assay [5], in assay [6] and in assay [7] was inactive. For the same molecule, the outcome in [8], in assay [9], in [10], in assay [11], in [12] and in [13] was inactive. Also, the outcome is “inactive” in the assay with CD40, CD40 (gene 958); “inactive” in assay [14]; “inactive” in [15]; “inactive” in assay [16]; “inactive” in [17]; “inactive” in [18]. The concentration at half-maximal activity (AC50) in assay [4] is 20 µM (active).

As to `[As]#[In]`, the result in [1], in [2], in assay [3], in assay [4], in assay [5] and in assay [6] was inactive. Also, the result in assay [7], in assay [8], in assay [9], in [10], in assay [11] and in assay [12] was inactive. For the same molecule, the outcome was “inactive” in assay [13]; “inactive” in the assay with CD40, CD40 (gene 958); “inactive” in [14]; “inactive” in assay [15]; “inactive” in assay [16]; “inactive” in assay [17]. In addition, in assay [18], the outcome was inactive.

A word on the AC50: it is the concentration at which the activity in the assay is half-maximal.
